This is a sample that favours compounds with a hit; in the whole collection about 4.8% have one here.
STAT1 act: STAT1 signaling activators, primary screen, cell-based, HTS, luciferase reporter. NIH 3T3 STAT1-luciferase reporter, IFN-gamma, luminescence; 100% = IFN-gamma alone, no compound. activation (% of control), % at 5.5 µM. hit rate 2.6% among 200,000. AID 932, 2007;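 active means activation above the screen-wide mean activation plus 3 SD, cut at about 130% in these data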
APP transl inh: inhibitors of APP translation via 5'UTR reporter, primary screen, APP 5'UTR luciferase, SH-SY5Y cells. SH-SY5Y APP 5'UTR-luciferase reporter, luminescence. hit rate 0.82% among 190,000. AID 1285, 2008. inhibition, % at 2 µM;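 active means inhibition above a set limit, derived from the sample mean plus 3 SD, cut at about 45% in these data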
NF-kB neuron act: activators of NF-kB expression in neurons, primary screen, cell-based, HTS; human neuronal cells, NF-kB reporter expression; stronger effect = higher value; fold change at 12.5 µM; hit rate 1.6% among 190,000; in the data active means fold change above about 3.3
Hsp70 act: Hsp70 transcriptional activators, primary screen, cell-based, HeLa, Hsp70 promoter luciferase, luminescence, 10 µM; HeLa Hsp70 promoter luciferase reporter; scaled: vehicle 0, proteasome-inhibitor control 100%; activation, % at 10 µM; hit rate 0.04% among 200,000;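 active means activation above the mean across all tested compounds plus 3 SD, cutoff set per campaign, cut at about 5.5% in these data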
APP 5'UTR act: activators of APP 5'UTR luciferase reporter, primary screen, SH-SY5Y cells | AID 1276, 2008 | hit rate 1% among 190,000 | SH-SY5Y APP 5'UTR luciferase reporter, luminescence; zero percent = DMSO vehicle wells | activation, % at 2 µM;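 active means activation above a set limit, based on mean plus 3 SD of controls, cut at about 140% in these data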
Wee1 stabilizer: Wee1 degradation inhibitors, primary screen, cell-based, HeLa, Wee1K328M-luciferase, luminescence. reporter increase, % at 5 µM. Wee1-like protein kinase (Homo sapiens), P30291. AID 1321, 2008. hit rate 1.2% among 220,000. HeLa Luc-Wee1K328M stability; 100% = proteasome inhibitor MG132 effect;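 active means activation above the mean of all tested compounds plus 3 SD, set per screening run, cut at about 8.8% in these data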;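 further: cells exposed to compound for 20 h before luminescence read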
Target sequence (P30291 whole entry K328M): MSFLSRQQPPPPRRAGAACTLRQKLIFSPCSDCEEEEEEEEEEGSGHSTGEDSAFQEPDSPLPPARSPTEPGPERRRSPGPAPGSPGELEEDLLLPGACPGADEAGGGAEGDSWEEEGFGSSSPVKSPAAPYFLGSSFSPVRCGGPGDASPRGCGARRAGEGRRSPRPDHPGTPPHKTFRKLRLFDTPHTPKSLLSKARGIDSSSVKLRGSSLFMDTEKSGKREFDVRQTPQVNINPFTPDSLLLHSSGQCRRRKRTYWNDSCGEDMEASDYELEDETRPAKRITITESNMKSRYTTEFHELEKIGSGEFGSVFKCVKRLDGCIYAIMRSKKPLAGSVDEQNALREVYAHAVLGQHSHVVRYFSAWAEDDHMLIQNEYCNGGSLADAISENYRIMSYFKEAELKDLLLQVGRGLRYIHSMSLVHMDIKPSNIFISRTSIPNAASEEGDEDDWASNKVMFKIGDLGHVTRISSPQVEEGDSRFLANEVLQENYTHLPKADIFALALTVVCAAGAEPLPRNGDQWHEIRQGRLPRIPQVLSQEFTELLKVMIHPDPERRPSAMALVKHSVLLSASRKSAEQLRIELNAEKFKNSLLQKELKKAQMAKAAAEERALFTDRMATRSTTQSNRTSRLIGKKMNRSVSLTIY
Each line names hits and unclear results; the compound was inactive in the other large screens.

Cc1ccc(C(=O)NCCSC(C)(C)C)cc1	NF-kB neuron act 4.1
O=C(Nc1ccccc1)Nc1ccc(Br)cc1F	STAT1 act 130.0
COc1n[nH]c(C(=O)Nc2nc3ccccc3s2)c1[N+](=O)[O-]	STAT1 act 134.5
CCOC(=O)C(C)c1c(C(=O)c2ccc(C)nc2)c2ccccc2n1C (configuration not stated)	none (no result: STAT1 act, APP transl inh, NF-kB neuron act, Hsp70 act, APP 5'UTR act)
C/C(=N\Nc1ccccn1)c1ccc(N2CCOCC2)cc1	STAT1 act 141
O=C(Nc1ccn(Cc2c(F)c(F)c(F)c(F)c2F)n1)c1cccc(Cn2cc([N+](=O)[O-])cn2)c1	none
CCN(CC)c1ccc(/C=N/Nc2ccc(C)cc2)c(O)c1	none
CCOc1ccc2nc(NC(=O)Cc3cccs3)sc2c1	STAT1 act 128.9
CCC(=O)NC(c1cccs1)c1ccc2cccnc2c1O (configuration not stated)	APP transl inh 85 (no result: NF-kB neuron act)
Cc1cc(NC(=O)CSc2nc3ccccc3c(=O)n2C(C)c2ccccc2)no1 (configuration not stated)	NF-kB neuron act 3.6
COc1ccc(-c2cn3c(C)c(C(=O)N4CCCc5ccccc54)sc3n2)cc1	none (no result: NF-kB neuron act)
C=CCn1c(C)cc(C(=O)COc2ncnc3sccc23)c1C	APP 5'UTR act 182
O=c1cc(-c2ccccc2Cl)oc2cc(O)cc(O)c12	none
COC(=O)c1ccc(N/C=C\C(=O)c2ccc3c(c2)OCO3)cc1	none
Cc1cc2nc(-c3ccc(SCC(=O)N4CCc5ccccc54)nc3)[nH]c2cc1C	STAT1 act 139
Cc1nnc(SC(C)C(=O)Nc2ccc3c(c2)OCCO3)s1 (configuration not stated)	none
COc1cc(C2C3=C(Nc4ncnn42)c2ccccc2CC3)cc(OC)c1OC (configuration not stated)	APP transl inh 95.0
CCOc1cc(-c2noc(-c3cccnc3)n2)ccc1OC	none
O=C1C2C3C=CC(C3)C2C(=O)N1c1ccc(-c2nc3ccccc3o2)cc1 (configuration not stated)	STAT1 act 143.0
CCC(=O)Nc1ccc(S(=O)(=O)N2CCCCC2)cc1OC	none
Cn1c(SCc2ccc(F)cc2)nnc1-c1cccs1	STAT1 act 140.3
Fc1cccc(F)c1/C=C/c1ccc2ccccc2n1	NF-kB neuron act 4.42, APP 5'UTR act 165.7
Cc1ccc2c(Cl)c(C(=O)Nc3cc(C)on3)sc2c1	STAT1 act 132
CC(C)c1nnc(NC(=O)c2c(O)c3cccc4c3n(c2=O)CCC4)s1	none
CCOC(=O)/C(=N/Nc1ccc(Cl)cc1)Sc1nnnn1-c1ccc(C)cc1	Wee1 stabilizer 11
CC(=O)c1c(C)nc(Nc2nc3ccccc3s2)nc1C	none (no result: STAT1 act, APP transl inh, NF-kB neuron act, Hsp70 act, APP 5'UTR act)
COc1ccccc1OCC(=O)Nc1ccc(CSc2ccccc2)cc1C	none
Cc1ccc(-c2nn(-c3ccccc3)cc2C=O)o1	STAT1 act 142.6, NF-kB neuron act 4.45, APP 5'UTR act 143.6, Wee1 stabilizer 10.8
COc1ccc(C2=NN(C(=O)CSc3nc4ccccc4s3)C(c3ccc(F)cc3)C2)cc1 (configuration not stated)	APP transl inh 81
Cc1nn(-c2ccccc2)c(Cl)c1/C=N/NC(N)=O	none (no result: STAT1 act, APP transl inh, NF-kB neuron act, Hsp70 act, APP 5'UTR act)
Cc1ccn2c(C(=O)CSc3ccccc3)c(C)nc2c1	none
CC(C)C(=O)N1CCN(c2ccccc2NC(=O)Cc2ccc(Cl)cc2)CC1	none
CCOc1ccc(-c2cc(C(=O)NN)[nH]n2)cc1	none
Cc1ccc(S(=O)(=O)N2CCC(C(=O)N[C@@H](C)C(=O)Nc3ccc4c(c3)OCO4)CC2)cc1	none (no result: APP transl inh, APP 5'UTR act)
CC1(C)N([O-])C(c2ccccc2)=C[N+](=O)C1(C)C	Wee1 stabilizer 9.3
CC(C)(C)C(=O)Nc1ccc(-c2nc3ccccc3c(=O)o2)cc1	none
O=C1NC2(CCCCC2)C(=O)N1/N=C/c1ccccc1Br	STAT1 act 131
COc1ccccc1-c1nnc(SCC(=O)N2CCC(C)CC2)o1	none
CN(C)CCCNC(=O)c1cc2sc3ccccc3c2s1	none
CCCCc1nnc(NC(=O)CSc2nc(O)c(-c3ccccc3)c(=O)[nH]2)s1	none
S=C(Nc1ccccc1)Nc1ccc(OCc2ccc(Cl)cc2Cl)cc1	APP transl inh 70.0
CCOc1ccc(-c2noc(CCC(N)=O)n2)cc1OCC	none
COc1ccc2c(c1)CC/C(=C\Nc1ccc3c(c1)OCO3)C2=O	STAT1 act 129.5, NF-kB neuron act 3.82
CC(=O)Nc1ccc(N=NN2CCOCC2)cc1	none
O=C(c1cnn(-c2ccccc2)c1)c1ccccc1O	NF-kB neuron act 9.5, APP 5'UTR act 184
C(=N\Nc1nc2ccccc2[nH]1)/c1ccncc1	none
Cc1cccc(OCc2nc(-c3nonc3N)no2)c1C	STAT1 act 139
O=C(/C=C\Nc1ccccc1Br)c1ccc2c(c1)OCO2	NF-kB neuron act 5.96, APP 5'UTR act 147.7
C/C(=N\NC(=O)c1cccc(C)c1)c1cccc(NC(=O)c2ccco2)c1	none
Clc1ccc2nc(CSCc3ccccc3)cn2c1	STAT1 act 145, APP 5'UTR act 139
CSc1nsc(SCC(=O)Nc2ccc3c(c2)OCCO3)n1	NF-kB neuron act 4.04, APP 5'UTR act 141.0
CCCCOC(=O)Nc1ccc(N2CCCCC2)cc1	STAT1 act 140, NF-kB neuron act 6.1, Wee1 stabilizer 9.1
O=S(=O)(Nc1nc2ccccc2nc1Cl)c1ccc2ccccc2c1	none
O=[N+]([O-])c1ccccc1NCCOc1ccccc1	STAT1 act 129.4
Cc1ccccc1-c1nc2sc3c(c2c(=O)n1N)CCCC3	STAT1 act 146, APP 5'UTR act 150
O=C1N(c2ccccc2)C[C@@H]2C[C@@H](c3cc4ccccc4o3)N3CCC[C@@]123	APP transl inh 95
N/C(=N\OC(=O)/C=C/c1ccccc1)c1cccnc1	none
O=C(N/N=C1/CCc2ccccc21)C1CC1	none
CC(C)CC(C(=O)OCC(=O)Nc1ncc(Cl)cc1Cl)N1C(=O)c2ccccc2C1=O (configuration not stated)	Wee1 stabilizer 10.6
CCCn1c(-c2ccc(OC)cc2)nc2c(=O)n(C)c(=O)[nH]c21	none
CC(C)Sc1nc2c(cnn2-c2ccccc2)c(=O)[nH]1	none
O=C(N/N=C/c1cc(Cl)ccc1O)C(=O)Nc1ccccc1OC(F)(F)C(F)F	APP transl inh 60.3
Cc1ccc(NC(=O)c2ccc([N+](=O)[O-])o2)cc1C	STAT1 act 148 (no result: NF-kB neuron act)
O=C(CN1C(=O)NC(c2ccccc2)(c2ccccc2)C1=O)Nc1cccnc1Cl	none
CCCc1ccc(C(=O)NNc2ccccc2F)cc1	Wee1 stabilizer 9.3 (no result: STAT1 act, APP transl inh, NF-kB neuron act, Hsp70 act, APP 5'UTR act)
